# From PubChem BioAssay
# Shown are actives, neighbours in structure and some others; about 0.86% of the full set was active somewhere.
# GLS inh – inhibitors of human glutaminase (GLS); 410,000 tested, 0.21% active; Potency, µM (doses to about 45.5 µM), for inactives: at the highest dose activity change, negative = inhibition, hits mostly inhibitors; GLS enzymatic activity, qHTS titration; O94925
#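 Assay buffer: 45 mM KH2PO4 pH 8.2, 0.02% Tween-20. hKGA acts on L-glutamine (1 mM solution added); product glutamate is reported by an oxidase/peroxidase Amplex Red coupling, with fluorescence taken at baseline and 30 min.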
# RECQ1 inh – inhibitors of human RECQ1 DNA helicase | RECQ1 DNA unwinding, red fluorescence kinetic read | Potency, µM (titrated, usually from 57.3 µM), for inactives: at the top dose activity, negative = inhibition, actives largely listed as inhibitors | 240,000 tested, 0.54% active;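 note: plate controls were vehicle for no effect and no enzyme for full effect; nearly all actives have a fitted effect of over 30% in size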
#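 RECQ1T1 50 nM; forked duplex (20 bp + 30-nt ss tails) 200 nM, ATP 2 mM final; pH 8.0, 2 mM MgCl2, 2.5 ug/ml poly(dI-dC); 15 min compound preincubation; discontinuous kinetic read over 2 h at RT.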
# BLM inh – blocks DNA unwinding by human BLM helicase; P54132; recombinant BLM DNA unwinding, fluorescence dequenching; Potency, µM (series often up to 56.1 µM), without a hit: at the top dose activity change, negative = inhibition, most hits filed as inhibitors; 350,000 tested, 0.2% active; AID 2528;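 note: plate controls were vehicle for no effect and no enzyme for full effect; nearly all actives have a fitted effect of over 35% in size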
# PGK inhibitor – T. brucei PGK inhibition; Potency, µM (top dose mostly 57.5 µM), for the others: top-dose activity change, negative = inhibition, hits mostly inhibitors; 380,000 tested, 0.043% active; PGK/GAPDH coupled, Kinase-Glo luminescence, 60 min; P07378; AID 602233; note: nearly all actives have a fitted effect of over 60% in size
#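 Recombinant glycosomal PGK reaction used 1,3-bisphosphoglycerate generated in-well by GAPDH (100nM final) in 100mM TEA pH 7.6, 5mM MgCl2, 0.01% Tween-20. After 60 minutes at room temperature, ATP was read by Kinase-Glo Plus luminescence end-point.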
# FEN1 inhibitor – human FEN1 inhibition | P39748 | Recombinant FEN1 flap cleavage, fluorescence, 15 min | Potency, µM (titrated, usually from 114 µM), without a hit: at the highest dose activity change, negative = inhibition, most hits filed as inhibitors | 390,000 tested, 0.35% active; note: nearly all actives have a fitted effect of over 65% in size
# Target sequence (P39748 whole entry, looked up): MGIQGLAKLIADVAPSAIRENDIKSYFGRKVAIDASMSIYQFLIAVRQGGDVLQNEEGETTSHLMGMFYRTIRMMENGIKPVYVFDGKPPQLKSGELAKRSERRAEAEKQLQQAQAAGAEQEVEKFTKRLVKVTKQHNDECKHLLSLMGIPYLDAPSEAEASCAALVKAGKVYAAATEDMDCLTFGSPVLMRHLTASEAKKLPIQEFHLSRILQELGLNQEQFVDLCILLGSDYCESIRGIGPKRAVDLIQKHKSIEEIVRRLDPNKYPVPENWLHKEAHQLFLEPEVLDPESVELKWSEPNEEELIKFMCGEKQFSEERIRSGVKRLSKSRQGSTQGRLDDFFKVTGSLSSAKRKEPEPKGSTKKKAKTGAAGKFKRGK
#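 Compounds are tested as a concentration series against 10 nM FEN1; after a 15 min room-temperature preincubation, 50 nM substrate starts cleavage, with plate reads at 0 and 15 min. Normalized responses are fitted by a Hill equation.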
# APEX1 inh – APE1 (human) endonuclease inhibition. P27695. recombinant APE1, TAMRA/BHQ-2 abasic DNA cleavage fluorescence. Potency, µM (series often up to 65.8 µM), for inactives: at the top dose activity change, negative = inhibition, actives largely listed as inhibitors. 350,000 tested, 0.35% active;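 note: plate controls were vehicle for no effect and reference inhibitor for full effect; nearly all actives have a fitted effect of over 55% in size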
# Target sequence (P27695 whole entry, looked up): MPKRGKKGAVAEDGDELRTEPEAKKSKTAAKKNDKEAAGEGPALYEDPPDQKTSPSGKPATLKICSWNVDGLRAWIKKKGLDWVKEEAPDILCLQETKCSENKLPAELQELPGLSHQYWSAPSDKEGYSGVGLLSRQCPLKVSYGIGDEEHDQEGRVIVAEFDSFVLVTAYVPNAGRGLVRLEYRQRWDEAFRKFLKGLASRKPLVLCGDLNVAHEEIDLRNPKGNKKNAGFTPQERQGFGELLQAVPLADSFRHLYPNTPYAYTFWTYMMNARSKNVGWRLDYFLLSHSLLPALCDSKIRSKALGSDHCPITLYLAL
#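 APE1 at 0.75 nM preincubated 15 min at room temperature with compound. Reaction then started with 50 nM double-stranded THF-abasic substrate labelled with TAMRA/BHQ-2, and 525/598 nm fluorescence read kinetically. Activity taken as third-minus-first read difference, normalized to DMSO and NSC13755 controls.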
# Numbers without * were called inactive; i = inactive; ? = inconclusive; . = no result given; [ ] = dose if it differs, or a comment. Calls come from the whole dose curve; as a rule, active = well fitted curve in the direction sought with a large enough effect; inconclusive = small, poorly fitted or top-dose-only effect, or another doubt; inactive = no such curve, though single readings can be large; an effect the other way counts as inactive or inconclusive. Unless noted, % is set by controls: 0 for no effect and ±100 for the full control effect; potency is the fitted concentration of half-maximal effect.
SMILES,GLS inh,RECQ1 inh,BLM inh,PGK inhibitor,FEN1 inhibitor,APEX1 inh
CCCCC/C=C\C/C=C\C/C=C\C/C=C\CCCC(=O)N(Cc1ccc(O)c(Cl)c1)Cc1ccc(O)c(Cl)c1,.,4%,32µM*,.,.,4%
Cc1ccc(N2C(=O)/C(=C/c3ccc(CN(CCC#N)S(C)(=O)=O)o3)C(=O)NC2=S)cc1C,.,25µM*,-17%,.,.,?
Cc1ccc(CCNC(=O)c2cc3cc(S(=O)(=O)N4CCCCC4)ccc3n2C)cc1,2%,.,-7%,1%,?,.
CN1C(=O)C(=Cc2ccc(Sc3ccccc3)o2)C(=O)N(C)C1=O,4.5µM*,-1%,1%,-1%,-3%,-6%
CC[C@@H]1CN2CCc3cc(OC)c(OC)cc3[C@@H]2C[C@@H]1C[C@H]1NCCc2cc(OC)c(OC)cc21,.,2%,-9%,.,.,12%
CCc1ccc(N2C(=O)NC(=O)/C(=C\c3cccn3CCOc3ccc(C(C)C)cc3)C2=O)cc1,2%,25µM*,-9%,6%,1%,-5%
N#CC1=C(N)Oc2n[nH]c(-c3cccs3)c2C1c1ccco1 (centres undefined),3%,32µM*,-13%,-10%,-5%,-1%
CC(=O)[O-].CC(=O)[O-].O.O.O.[Pb+2],.,-3%,.,.,.,-3%
Clc1ccc(C(c2ccc(Cl)cc2)C(Cl)Cl)cc1,.,-10%,.,.,.,2%
C=C(C)C(=O)OCC1CO1 (centres undefined),.,3%,.,.,.,-3%
COc1ccc(OC)c([C@@H](O)[C@H](C)N)c1,.,.,.,.,.,1%
O=[N+]([O-])c1c(Cl)c(Cl)cc(Cl)c1Cl,-18%[99.4 µM],5%,.,.,.,3%
CCOc1ccc(NS(=O)(=O)c2ccc(Cl)c(N=Nc3c(O)[nH]c(=S)[nH]c3=O)c2)cc1Br,4%,.,.,22µM*,.,.
N#CC(C#N)=NNc1ccc(S(N)(=O)=O)cc1,56%,i,-16%,?,40µM*,?
[Cl][In]([Cl])[Cl],-93%,-6%,-3%,.,?,0%
O=C(Cl)C(Cl)(Cl)Cl,.,6%,.,.,.,-5%
Cc1ccc(C=C2C(Cl)=C(Cl)C(Cl)=C2Cl)cc1,-15%,10µM*,-25%,-26%,?,16µM*
COc1ccc(OC)c(N2C(=O)/C(=C/c3ccco3)C(=O)NC2=S)c1,104%,.,1.6µM*,3.5µM*,8.9µM*,0.095µM*
CCC12CCN(C)CC1Oc1c(C)cccc12 (centres undefined),.,.,.,.,.,12%
Cc1cccc(N2C(=O)/C(=C/c3ccc(CN(CCC#N)S(C)(=O)=O)o3)C(=O)NC2=S)c1,?,18µM*,-8%,-21%,?,?
CC1CCN(S(=O)(=O)c2ccc(NN=C(C#N)C#N)cc2)CC1,.,i,-12%,.,.,-8%
C=CC1CC=CCC1 (centres undefined),.,-7%,.,.,.,-2%
O=C1NC(=O)C(=Cc2ccc(-c3ccc(F)cc3O)o2)C(=O)N1,11%,.,-1%,-12%,18µM*,31%
O=C1NC(=O)C(=Cc2ccc(-c3ccc(Cl)cc3)o2)C(=O)N1,-1%,.,0%,-4%,18µM*,-12%
C[C@H]1COC2=C1C(=O)C(=O)c1c2ccc2c1CCCC2(C)C,-4%,?,-22%,-9%,?,-3%
SMILES,GLS inh,RECQ1 inh,BLM inh,PGK inhibitor,FEN1 inhibitor,APEX1 inh
C[C@]12CC[C@@H]3c4cc(O)c(O)cc4CC[C@H]3[C@@H]1CC[C@@H]2O,8.9µM*,-7%,-4%,-2%,?,7%
Cc1cccc(N2C(=O)NC(=O)/C(=C\C=C\c3ccco3)C2=O)c1,27%,22µM*,-21%,-12%,?,?
COCCCn1c(N)c(C(=O)OCCOC)c2nc3ccccc3nc21,-3%,8%,-1%,-12%,-1%,-6%
CCOC(=O)c1c(NS(=O)(=O)c2ccccc2)n(CCCOC)c2nc3ccccc3nc12,5%,-2%,5.6µM*,-21%,-6%,?
O=C1NC(=O)C(=Cc2ccc(Sc3ccccc3)o2)C(=O)N1,?,-1%,-3%,-1%,?,22%
COc1ccc2[nH]c3c(c2c1)CCN=C3C,3%,?,-12%[21.4 µM],3%,50µM*,0%
O=C1NC(=O)C(=Cc2ccco2)C(=O)N1,11µM*,.,.,11µM*,?,.
COc1cc(CCN)c(OC)cc1Br,-2%[99.4 µM],.,.,.,.,.
CCC12CCN(CCc3ccc(F)cc3)CC1Oc1c(O)cccc12 (centres undefined),.,.,.,.,.,51%
CN1CCN(c2ccc(/C=C3\C(=O)NC(=S)N(c4cccc(Br)c4)C3=O)o2)CC1,11µM*,14µM*,-13%,-13%,?,3%
N=C(N)c1ccc(-c2ccc(-c3ccc(C(=N)N)cc3)o2)cc1,.,.,.,.,40µM*,.
COc1ccc2c(c[n+](C)c3c4cc5c(cc4ccc23)OCO5)c1OC,.,-13%,-8%,.,?,15%
NC(=O)OCCCc1ccccc1,-7%,.,5%,-2%,-1%,.
Clc1ccc(C(c2ccc(Cl)cc2)n2cc[n+](CC(OCc3ccc(Cl)cc3Cl)c3ccc(Cl)cc3Cl)c2)cc1 (centres undefined),14µM*,?,.,i,79µM*,-4%
[Hg+][c]1ccccc1,13µM*,.,3%,.,10µM*,.
COc1ccc(/C=C2\C(=O)NC(=S)N(C)C2=O)cc1C,135%,1%,-3%,10µM*,50µM*,1%
CC(=O)Oc1c2c(c(CC=C(C)C)c3c1C(=O)C1=CC4CC5C(C)(C)OC(C/C=C(\C)C(=O)O)(C4=O)[C@]15O3)OC(C)(CCC=C(C)C)C=C2 (some centres undefined),.,?,22µM*,.,.,-1%
